For 13 compounds, NF-kB reporter, IRF reporter and viability score results are on record in the supplement of paper PMC10646978.

± gives the standard deviation.

Holding throughout (conditions): modulator concentration 10 µM
For experiment [1], the system named is RAW-Dual (murine macrophage reporter line). The experiment is described as follows: NF-kB reporter (SEAP) activity fold change vs agonist alone; higher = enhanced NF-kB activity. In short, it runs like this:
(§1)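 In 384-well plates holding 50 000 RAW-Dual murine macrophage reporter cells per well, compound at 10 μM final was pre-incubated for 1 hour at 37 °C, after which a PRR agonist was added overnight. Supernatant SEAP read with QUANTI-Blue at 620 nm absorbance reported NF-κB, and Lucia luciferase read with QUANTI-Luc luminescence reported IRF. Fold change values come from dividing each reporter signal by the mean of agonist-only control wells on the same plate, averaged over replicate plates with propagated errors.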

For experiment [2] the test system is unchanged. The experiment is described as follows: IRF reporter (Lucia luciferase) activity fold change vs agonist alone; higher = enhanced IRF activity. In short, it runs like this: as §1
The test system is the same in experiment [3]. The experiment is described as follows: viability score (confluency relative to resting cells, overnight) (fraction); higher = more viable, active = viable (0.7 or more). In outline: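 Two confluency masks, generated with IncuCyte software over all imaged wells, were applied to IncuCyte images of RAW-Dual macrophages. The cells, in 384-well plates, had been exposed overnight to 10 μM final compound. The viability score is confluency as a fraction of resting cells, and a compound met the cutoff only with both masks above 70% of resting cells.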

The mark [4] stands for this setting: agonist: CpG ODN 1826 0.5 ug/mL.

Take `Cl.Fc1ccc(C2CCNCC2COc2ccc3c(c2)OCO3)cc1` (stereo unspecified): the NF-kB reporter in experiment [1] (setting [4]) stood at 0.829 ± 0.23; in experiment [1] (agonist: LPS 0.1 ug/mL), 0.938 ± 0.089; in experiment [1] (agonist: MPLA […]) it was 0.918 ± 0.058. In addition, the figures for the IRF reporter in experiment [2] (agonist: 3'3'-cGAMP 10 ug/mL), in experiment [2] (agonist: LPS 0.1 ug/mL) and in experiment [2] (agonist: MPLA […]) were 0.916 ± 0.041, 1.05 ± 0.18 and 1.07 ± 0.15, respectively. The viability score in experiment [3] was 0.968 (active).
Turning to `Cc1cc(C)nc(NC#N)n1`, the NF-kB reporter in experiment [1] (setting [4]) was determined as 0.919 ± 0.072; in experiment [1] (agonist: LPS 0.1 ug/mL) it was 0.966 ± 0.11; in experiment [1] (agonist: MPLA […]), 0.971 ± 0.061. For the same compound, the IRF reporter in experiment [2] (agonist: 3'3'-cGAMP 10 ug/mL) was found to be 0.776 ± 0.1; in experiment [2] (agonist: LPS 0.1 ug/mL) it was 1.02 ± 0.13; in experiment [2] (agonist: MPLA […]) it was 1.18 ± 0.2. In experiment [3], the viability score is 0.998 (active).
As to `CN(C)CCCN1c2ccccc2CCc2ccccc21.Cl`, the NF-kB reporter in experiment [1] (setting [4]) stood at 0.827 ± 0.069; in experiment [1] (agonist: LPS 0.1 ug/mL), 1.04 ± 0.1; in experiment [1] (agonist: MPLA […]), 1.2 ± 0.07. Further, the figures for the IRF reporter in experiment [2] (agonist: 3'3'-cGAMP 10 ug/mL), in experiment [2] (agonist: LPS 0.1 ug/mL) and in experiment [2] (agonist: MPLA […]) were 0.737 ± 0.043, 0.935 ± 0.089 and 0.824 ± 0.093, respectively. The viability score in experiment [3] was 0.883 (active).
In the case of `COc1cccc(NC(=O)CN(c2cccc(Br)c2)S(C)(=O)=O)c1`, the NF-kB reporter in experiment [1] (setting [4]) stood at 0.906 ± 0.085; in experiment [1] (agonist: LPS 0.1 ug/mL) it was 0.998 ± 0.074; in experiment [1] (agonist: MPLA […]) it was 0.919 ± 0.036. The IRF reporter in experiment [2] (agonist: 3'3'-cGAMP 10 ug/mL) is 0.848 ± 0.092; in experiment [2] (agonist: LPS 0.1 ug/mL), 0.937 ± 0.11; in experiment [2] (agonist: MPLA […]), 0.876 ± 0.078. Also, the viability score in experiment [3] was 0.998 (active).
As to `CN(C)C(=O)c1cc2cnc(Nc3ccc(N4CCNCC4)cn3)nc2n1C1CCCC1`, the NF-kB reporter in experiment [1] (setting [4]) stood at 0.832 ± 0.036; in experiment [1] (agonist: LPS 0.1 ug/mL) it was 0.887 ± 0.11; in experiment [1] (agonist: MPLA […]), 0.941 ± 0.071. In addition, the IRF reporter came out at 0.987 ± 0.046 in experiment [2] (agonist: 3'3'-cGAMP 10 ug/mL), 1.35 ± 0.29 in experiment [2] (agonist: LPS 0.1 ug/mL) and 1.53 ± 0.49 in experiment [2] (agonist: MPLA […]). Further, the viability score in experiment [3] was 0.711 (active).
For `c1ccc(CC(=NNc2ccccc2)c2ccc(-c3ccccc3)cc2)cc1`, the NF-kB reporter in experiment [1] (setting [4]) worked out at 0.855 ± 0.091; in experiment [1] (agonist: LPS 0.1 ug/mL), 0.879 ± 0.069; in experiment [1] (agonist: MPLA […]) it was 1.07 ± 0.11. Also, the IRF reporter amounted to 0.657 ± 0.028 in experiment [2] (agonist: 3'3'-cGAMP 10 ug/mL), 1.3 ± 0.2 in experiment [2] (agonist: LPS 0.1 ug/mL) and 1.35 ± 0.28 in experiment [2] (agonist: MPLA […]). The viability score in experiment [3] was 1.03 (active).
Take `Cc1cc(O)nc(NN)n1`: the NF-kB reporter in experiment [1] (setting [4]) stood at 1.06 ± 0.087; in experiment [1] (agonist: LPS 0.1 ug/mL), 1.01 ± 0.062; in experiment [1] (agonist: MPLA […]) it was 1.02 ± 0.033. In addition, the values for the IRF reporter in experiment [2] (agonist: 3'3'-cGAMP 10 ug/mL), in experiment [2] (agonist: LPS 0.1 ug/mL) and in experiment [2] (agonist: MPLA […]) were 0.983 ± 0.054, 0.971 ± 0.13 and 0.861 ± 0.13, respectively. Besides, the viability score in experiment [3] was 0.999 (active).
With `O=C(O[C@H]1C[C@H]2CC3C[C@@H](C1)N2CC3=O)c1c[nH]c2ccccc12`, the figures for the NF-kB reporter in experiment [1] (setting [4]), in experiment [1] (agonist: LPS 0.1 ug/mL) and in experiment [1] (agonist: MPLA […]) were 0.524 ± 0.055, 0.598 ± 0.1 and 0.693 ± 0.03, respectively. The IRF reporter in experiment [2] (agonist: 3'3'-cGAMP 10 ug/mL) amounted to 0.92 ± 0.051; in experiment [2] (agonist: LPS 0.1 ug/mL), 0.909 ± 0.03; in experiment [2] (agonist: MPLA […]), 0.912 ± 0.084. Besides, the viability score in experiment [3] was 0.998 (active).
With `COC(=O)c1cc(Br)ccc1NC(=O)c1ccccc1`, the NF-kB reporter came out at 1.07 ± 0.17 in experiment [1] (setting [4]), 1.02 ± 0.17 in experiment [1] (agonist: LPS 0.1 ug/mL) and 1.03 ± 0.18 in experiment [1] (agonist: MPLA […]). The IRF reporter in experiment [2] (agonist: 3'3'-cGAMP 10 ug/mL) amounted to 1.12 ± 0.045; in experiment [2] (agonist: LPS 0.1 ug/mL), 1.24 ± 0.18; in experiment [2] (agonist: MPLA […]), 1.19 ± 0.21. The viability score in experiment [3] is 0.99 (active).
On to `COc1ccc(CCn2c(C)c(C)n3c4c(=O)n(CCC(C)C)c(=O)n(C)c4nc23)cc1OC`, for which the figures for the NF-kB reporter in experiment [1] (setting [4]), in experiment [1] (agonist: LPS 0.1 ug/mL) and in experiment [1] (agonist: MPLA […]) were 0.95 ± 0.07, 1.01 ± 0.12 and 1.15 ± 0.14, respectively. Moreover, the IRF reporter in experiment [2] (agonist: 3'3'-cGAMP 10 ug/mL) was determined as 1.03 ± 0.048; in experiment [2] (agonist: LPS 0.1 ug/mL) it was 1.37 ± 0.24; in experiment [2] (agonist: MPLA […]), 1.57 ± 0.44. For the same compound, the viability score in experiment [3] was 0.95 (active).
In the case of `O=C1C(=Cc2ccccc2)SC(=S)N1CO`, the NF-kB reporter in experiment [1] (setting [4]) came to 0.546 ± 0.053; in experiment [1] (agonist: LPS 0.1 ug/mL) it was 0.757 ± 0.058; in experiment [1] (agonist: MPLA […]), 0.725 ± 0.08. For the same compound, the values for the IRF reporter in experiment [2] (agonist: 3'3'-cGAMP 10 ug/mL), in experiment [2] (agonist: LPS 0.1 ug/mL) and in experiment [2] (agonist: MPLA […]) were 0.741 ± 0.073, 1.03 ± 0.16 and 1.15 ± 0.32, respectively. Further, the viability score in experiment [3] is 0.968 (active).
On to `COc1ccccc1C1C(C(C)=O)=C(O)C(=O)N1CCN(C)C` (stereo unspecified), for which the NF-kB reporter in experiment [1] (setting [4]) came to 0.967 ± 0.054; in experiment [1] (agonist: LPS 0.1 ug/mL) it was 1.07 ± 0.072; in experiment [1] (agonist: MPLA […]) it was 0.947 ± 0.057. The IRF reporter is 0.958 ± 0.032 in experiment [2] (agonist: 3'3'-cGAMP 10 ug/mL), 1.48 ± 0.24 in experiment [2] (agonist: LPS 0.1 ug/mL) and 1.25 ± 0.12 in experiment [2] (agonist: MPLA […]). The viability score in experiment [3] is 0.988 (active).
As to `c1ccc(CSc2nnc(-c3cccnc3)o2)nc1`, the figures for the NF-kB reporter in experiment [1] (setting [4]), in experiment [1] (agonist: LPS 0.1 ug/mL) and in experiment [1] (agonist: MPLA […]) were 0.986 ± 0.056, 1.09 ± 0.084 and 1 ± 0.074, respectively. For the same compound, the IRF reporter amounted to 0.992 ± 0.036 in experiment [2] (agonist: 3'3'-cGAMP 10 ug/mL), 0.95 ± 0.13 in experiment [2] (agonist: LPS 0.1 ug/mL) and 0.858 ± 0.33 in experiment [2] (agonist: MPLA […]). Also, in experiment [3], the viability score is 1 (active).
